Sm TGR inh = qHTS Assay for the Inhibitors of Schistosoma Mansoni Peroxiredoxins; AID 485364, 2010; 3% of 360,000 active; Potency, µM (highest dose often 114 µM), usual class: inhibitors; purified TGR, DTNB reduction, TNB absorbance 405 nm; also: nearly all actives have a fitted effect of over 60% in size
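First, TGR (20 nM dispensed) and NADPH were mixed with compound. Second, a 15 min room-temperature incubation followed. Third, further NADPH and then DTNB were added to start the reaction. Finally, TNB absorbance was monitored kinetically.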
AmpC no deterg = qHTS Inhibitors of AmpC Beta-Lactamase (assay without detergent) | P00811 | 0.52% of 330,000 active | AmpC nitrocefin hydrolysis, absorbance 480 nm, 0.0001% Triton | Potency, µM (highest dose often 57.1 µM), actives largely listed as inhibitors | AID 485341, 2010; also: nearly all actives have a fitted effect of over 20% in size
Target sequence (P00811 whole entry, looked up): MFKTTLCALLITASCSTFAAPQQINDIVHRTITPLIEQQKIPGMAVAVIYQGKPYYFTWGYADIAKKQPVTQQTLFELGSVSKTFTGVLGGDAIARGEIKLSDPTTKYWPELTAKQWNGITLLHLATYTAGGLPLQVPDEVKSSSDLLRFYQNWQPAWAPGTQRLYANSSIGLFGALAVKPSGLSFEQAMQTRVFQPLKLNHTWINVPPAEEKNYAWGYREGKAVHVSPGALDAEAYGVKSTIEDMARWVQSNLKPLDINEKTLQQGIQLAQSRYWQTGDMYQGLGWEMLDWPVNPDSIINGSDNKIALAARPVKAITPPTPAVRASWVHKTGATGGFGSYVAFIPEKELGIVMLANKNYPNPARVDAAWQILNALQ
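AmpC (5.3 nM in the dispensed reagent) in 20 mM phosphate pH 7.0 with 0.01% (detergent screen) or 0.0001% Triton X-100 was preincubated with compounds for 15 min at room temperature. Nitrocefin was then added from an 800 uM solution, and hydrolysis was followed at 480 nm.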
AmpC inh detg = qHTS Inhibitors of AmpC Beta-Lactamase (assay with detergent); P00811; AmpC hydrolysis of nitrocefin, absorbance 480 nm, 0.01% Triton; Potency, µM (highest dose often 114 µM), actives largely listed as inhibitors; 0.041% of 370,000 active; also: nearly all actives have a fitted effect of over 25% in size
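20 mM phosphate pH 7.0 + 0.01% (detergent screen) or 0.0001% Triton X-100; 5.3 nM AmpC reagent; cpd preinc 15 min RT; nitrocefin (800 uM stock) to start; A480 q20 s × 4 min; Activity was normalised to no-enzyme and no-compound control wells.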
Hits are given with their value; - = inactive; ? = inconclusive; . = no result shown. Only some compounds are listed: those with a hit (about 3.3% of all), similar ones and a draw of the others. Calls follow the shape of the dose curve; as a rule, active = well fitted curve in the direction sought with a large enough effect; inconclusive = small, poorly fitted or top-dose-only effect, or another doubt; inactive = no such curve, though single readings can be large; an effect the other way counts as inactive or inconclusive.

SMILES | Sm TGR inh | AmpC no deterg | AmpC inh detg
CCCOc1ccccc1-c1nc(SCC(=O)c2ccccc2)n[nH]1 | - | . | -
O=C1CS(=O)(=O)N(Cc2cccc(F)c2)c2ccc(Br)cc21 | - | - | -
COc1ccccc1N1CCN(Cc2cc3c(cc2O)OCO3)CC1 | 1.8µM | - | -
O=C(N/N=C\C=C\c1ccc([N+](=O)[O-])o1)c1cccs1 | 10µM | - | -
CC(C)CCOc1ccc(C(=O)O)cc1 | - | - | -
Cc1ccc(-c2nc(CS(=O)CC(=O)NCc3ccccn3)c(C)o2)cc1 (stereo not drawn) | 56µM | - | -
O=c1cc(-c2ccc(O)cc2)oc2c(O)c(O)c(O)c(O)c12 | 4µM | - | -
O=C(CN1CCOCC1)Nc1ncc(Cc2cccc(Cl)c2)s1 | - | - | -
Cc1nn(-c2cccc(Cl)c2)c2nc(-c3ccco3)cc(C(=O)O)c12 | 16µM | - | -
CCOC(=O)c1nnn(-c2nonc2-n2cccc2)c1CCl | 8.9µM | - | -
O=C1NC(=O)C(Cc2cccs2)C(=O)N1 | 40µM | - | ?
CCOc1ccc(CCNC(=O)c2nn(C)c3c2CSc2ccccc2-3)cc1 | - | . | -
O=C(COC(=O)C1CC1)Nc1ncc(Cl)cc1Cl | - | - | -
O=C(Nc1ccc2oc(-c3cccnc3)nc2c1)c1ccc(-c2ccc(OC(F)(F)F)cc2)o1 | 8.9µM | . | -
O=C(OCc1nnc(-c2ccccc2)o1)C1CC(=O)N(c2ccccc2)C1 (stereo not drawn) | - | - | ?
CCCCCC(=O)NNC(=S)NC(=O)c1ccccc1[N+](=O)[O-] | - | - | -
Cc1ccc(OCC(=O)Nc2ccc(S(=O)(=O)Nc3onc(C)c3C)cc2)cc1 | 89µM | - | -
COc1cccc(CNCCc2cccc(F)c2)c1OC | ? | - | -
N#Cc1cc(C(=O)c2cc(Cl)ccc2O)cn(-c2ccccc2)c1=O | - | - | -
O=C(NN=Cc1ccccc1OC(F)F)c1ccc(NS(=O)(=O)c2cccs2)cc1 | . | 15.8µM | .
COc1ccc(/C(N)=N/OC(=O)C2CCCCC2)cc1 | 89.1µM | - | -
Cc1cccc(-c2nc(CS(=O)CC(=O)NCc3ccco3)c(C)o2)c1 (stereo not drawn) | ? | - | ?
CCOc1cc(/C=N/NC(=O)c2ccccn2)ccc1OC(=O)c1ccc(F)cc1 | 50µM | - | -
Clc1cccc(-c2ccc(C3Nc4cccc5cccc(c45)N3)o2)c1 | . | - | .
COc1ccc(-n2nnnc2S(=O)(=O)Cc2ccc(C(=O)O)cc2)cc1 | 13µM | - | -
SMILES | Sm TGR inh | AmpC no deterg | AmpC inh detg
Cc1ccc(CN(C(=O)COc2ccccc2[N+](=O)[O-])c2ccccn2)cc1 | - | . | -
O=C(C1CCC1)N1CCc2cc(S(=O)(=O)NCc3ccc(F)cc3)ccc21 | - | . | -
CNC(=O)c1c(NC(=O)c2ccc(S(=O)(=O)N3CCCCC3C)cc2)sc2c1CCC2 (stereo not drawn) | - | . | -
CC(=O)N1c2ccc(S(=O)(=O)NCC3CCC(C(=O)Nc4cccc(F)c4)CC3)cc2CC1C (stereo not drawn) | - | . | -
CC1=CC(c2ccccc2)n2nc(NC(=O)CCCC(=O)O)nc2N1 (stereo not drawn) | 20µM | - | -
CC(C)CCn1c(=O)c2cccnc2n(CC(=O)Nc2ccc(F)cc2)c1=O | - | . | -
CCOC(=O)Cn1c(=O)oc2cc(S(=O)(=O)N3CCN(c4ccccc4OC)CC3)ccc21 | - | . | -
Cn1c(NCCCO)nc2c1c(=O)n(Cc1ccccc1F)c(=O)n2C | - | - | -
CCc1ccccc1NC(=O)C1CCN(c2nc3ccccc3[nH]2)CC1 | - | . | -
COc1cc(C(=O)/C=C/c2cccnc2)c([N+](=O)[O-])cc1OC | ? | - | -
Cc1ccc(-c2nc(CS(=O)CC(=O)NCc3ccccc3)c(C)o2)cc1 (stereo not drawn) | 40µM | - | ?
COc1ccccc1S(=O)(=O)Cc1ccc(C(=O)NC(C)c2ccc3c(c2)OCCO3)o1 (stereo not drawn) | 39.8µM | - | -
CCOC(=O)c1c(C)sc2c1N(C(=O)CCl)c1cc(Cl)ccc1S2 | 2.5µM | - | -
Cc1ccc(OCCCC(=O)Nc2sc3c(c2C(N)=O)CCCC3)cc1 | - | . | -
O=C(Nc1ccc(F)cc1)c1ccc2c(c1)NC(=O)c1ccccc1S2 | ? | . | -
COc1cc([N+](=O)[O-])ccc1NC(=O)N1CCC2(CC1)Nc1ccccc1-n1cccc12 | - | . | -

Screening results (PubChem BioAssay)
